Test results as given in PubChem BioAssay (Tox21).
Inconclusive results are not listed. Where a call stands in place of a potency, no number is given. Values without a mark were called inactive. Active and inactive are the calls of the source. Calls follow the shape of the dose curve; as a rule, active = well fitted cell-killing curve with a large enough effect in the repeat runs (not every such curve was filed as active); inconclusive = weak or mixed curves, or effect the other way; inactive = no such curve, though single readings can be large or run the other way.

assay: qHTS assay to identify small molecule antagonists of the estrogen related receptor signaling pathway with the pleiotropic PPARgamma coactivator (PGC) from Tox21 10K library - cell viability counter screen (AID 1224840); conditions: PGC/ERR reporter cells viability, CellTiter-Fluor, 17.5 h; series mostly up to 92.4 µM; also: nearly all actives have a fitted effect of over 40% in size
Source text: National Center for Advancing Translational Sciences [NCATS]
NIH Chemical Genomics Center [NCGC]
U.S. Environmental Protection Agency [EPA]
National Institutes of Environmental Health Sciences [NIEHS]
National Toxicology Program [NTP]
U.S. Food and Drug Administration [FDA]
Estrogen related receptors (ERRs), the first orphan nuclear receptors discovered, play an important role in the control of cellular energy metabolism. ERRs are required for high-energy production in response to the environmental challenges. The pleiotropic PPARgamma coactivator (PGC) is a major partner of ERR and a key regulator in energy homeostasis. Together they have been implicated in the etiology of metabolic disorders such as Type 2 diabetes and metabolic syndrome. ERR-alpha was also identified as an adverse marker for breast cancer progression; ERR-alpha-positive tumors have a poor prognosis. To screen and to identify environmental compounds that perturb the ERR and PGC/ERR signaling pathways could provide valuable information for potential therapeutic or preventive measures in the treatment of metabolic disease. To differentiate true PGC/ERR antagonists or agonist from cytotoxic substances, the assay is multiplexed with cell viability assay.
Tox21 Assay Protocol Summary:
The PGC/ERR cells were dispensed at 2,000 cells/5 ul/well in 1536-well white plates using a Multidrop dispenser. After the assay plates were incubated at a 37 C/5% CO2 incubator for 6 hours, 23 nL of compounds dissolved in DMSO, positive and negative controls or DMSO only was transferred to the assay plate by a pin tool. The plates were incubated at 37 C for 17.5 hours. 1 ul/well of CellTiter-Fluor reagent was added into the assay plates using a Flying Reagent Dispenser. After 30-minute incubation at 37 C/5% CO2, the fluorescence intensity in the plates was measured using a ViewLux plate reader.

SMILES | Potency | viability change, negative = cytotoxic
CCCCCCCCCCCCCCCCC(=O)O | inactive | –
CCCCCCCCCCCCCCCCCCCl | – | 10.7% [at 8.39 µM]
O=C(O)c1ccccc1-n1cc(C(=O)O)c(=O)c2cc(Nc3c(F)cc(F)cc3Cl)c(Cl)cc21 | inactive | –
CC(C)(C)N | inactive | –
O=C(OCCCCCOC(=O)c1ccccc1)c1ccccc1 | inactive | –
CC/C=C\CCO | inactive | –
COC(=O)C(C)(C)C | inactive | –
O=C(O)COCC(=O)O | inactive | –
CC1(C)CC(=O)CC(C)(C)N1 | inactive | –
COC=O | – | 0.435% [at 8.39 µM]
C=C(C)C(=O)OCCCCCCCCCCOC(=O)C(=C)C | inactive | –
C[C@H](CN1CCCC1)C(=O)c1ccc(C(F)(F)F)cc1 | inactive | –
COc1ccnc2c1CCCCC2S(=O)c1nc2ccccc2[nH]1 (stereo not given) | inactive | –
CCCN(C1CCN(C(=O)C2CCNCC2)CC1)[C@@H]1CCc2ccc(OC)cc2C1 | inactive | –
C1=COCCC1 | inactive | –
CS(C)=O | inactive | –
COC(=O)Cc1cccc2ccccc12 | inactive | –
OCCc1ccncc1 | inactive | –
Nc1cccc2c(=O)[nH][nH]c(=O)c12 | inactive | –
CO[C@@H]1[C@@H](O[C@@H]2O[C@H](C)[C@@H](O[C@H]3C[C@@](C)(O)[C@@H](O)[C@H](C)O3)[C@H](N(C)C)[C@H]2O)[C@@H](CC=O)C[C@@H](C)[C@@H](O[C@@H]2CC[C@H](N(C)C)[C@@H](C)O2)/C=C/C=C/C[C@@H](C)OC(=O)C[C@H]1OC(C)=O | inactive | –

SMILES | Potency | viability change, negative = cytotoxic
O=c1[nH][nH]c2ccccc12 | inactive | –
CCCc1ccc(OC)cc1 | inactive | –
O=C(O)c1c2ccccc2cc2ccccc12 | inactive | –
O=c1c2ccccc2oc2ccccc12 | inactive | –
CCC(C)CCCC(C)(C)O (stereo not given) | inactive | –
O=C(O)c1cc(C(=O)O)cc([N+](=O)[O-])c1 | inactive | –
C(/C=C/C=C/Nc1ccccc1)=Nc1ccccc1 | inactive | –
O=C(C1CCCCC1)N1CC(=O)N2CCCc3ccccc3C2C1 (stereo not given) | inactive | –
Cc1c(Cl)cccc1[N+](=O)[O-] | inactive | –
CCn1nc(Cc2ccccc2)cc1C1CCN(C[C@H]2C[C@H](N(C)[C@@H](C(=O)O)C(C)C)C[C@@H]2c2cccc(F)c2)CC1 | inactive | –
COc1cccc([C@H](O)C2CCN(CCc3ccc(F)cc3)CC2)c1OC | inactive | –
CCCCCCCCCCCCSC#N | inactive | –
CCC(C(=O)O)c1ccc(N2Cc3ccccc3C2=O)cc1 (stereo not given) | inactive | –
CC(C)(C)NCC(O)COc1ccc(NC(=O)NC2CCCCC2)cc1 (stereo not given) | inactive | –
CCOc1ccc(NC(C)=O)cc1N | inactive | –
C[C@@H](O)[C@H]1C(=O)N2C(C(=O)O)=C(S[C@@H]3CN[C@H](CNS(N)(=O)=O)C3)[C@H](C)[C@H]12 | inactive | –
CC(Cc1ccccc1)(NC(=O)CN)c1ccccc1 (stereo not given) | inactive | –
Cc1c(Cl)cccc1Nc1ccccc1C(=O)O | inactive | –
Cc1c(Nc2ncccc2C(=O)O)cccc1C(F)(F)F | inactive | –
O=C(c1ccc(Cl)cc1)c1ccc(Cl)cc1 | inactive | –
